Screens from PubChem.
RE007 growth inh: less growth of the S. pombe RE007 Vpr strain | S. pombe RE007 Vpr strain, BacTiter-Glo ATP luminescence, 24 h | hit rate 0.21% among 360,000 | Potency, µM (doses to about 92.2 µM), actives largely listed as inhibitors; active = well fitted falling curve with a large enough effect; inconclusive = small, poorly fitted or top-dose-only effect; inactive = no such curve, though single readings can be large or run the other way; also: nearly all actives have a fitted effect of over 50% in size
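Fission yeast RE007 carrying one integrated HIV-1 vpr copy, seeded at OD 0.01 in PMG+AL medium with 23 nL pinned compound. Grown 24 h at 30 degrees; viability read by BacTiter-Glo luminescence after 5 min.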
FBPA Giardia inh: Giardia lamblia aldolase inhibition; A8B2U2; purified Giardia FBPA; Potency, µM (titrated, usually from 59.6 µM), actives largely listed as inhibitors; hit rate 0.71% among 290,000; AID 2451; also: nearly all actives have a fitted effect of over 55% in size
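Giardia FBPA (40 nM reagent) was preincubated 10 min at RT with compound (up to 57.5 uM final), then substrate plus GAPDH/TPI/NAD/arsenate coupling system with diaphorase/resazurin was added; resorufin fluorescence (525/598 nm) was read after 20 min.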
Cycloheximide cs: affects cycloheximide protein synthesis inhibition readout, counter-screen; max response, %; hit rate 12% among 300,000; cell reporter, cycloheximide protein synthesis inhibition counterscreen; in the data active = max response mostly above about 13%, no sharp cut-off; inactive = mostly below about 14%; also: read at 38.3 µM for the half of the compounds with a filed dose
Shiga inhibitor: inhibitors of Shiga toxin in Vero cells | Vero cells, Shiga toxin protein synthesis inhibition reporter | inhibition, % at 38.7 µM | hit rate 9.2% among 290,000 | AID 2315; in the data active = inhibition mostly above about 28%, no sharp cut-off; inactive = mostly below about 43%
LmPK inhibitor: LmPK (Leishmania mexicana) enzyme inhibition; hit rate 0.37% among 290,000; Potency, µM (top dose mostly 57.5 µM), hits mostly inhibitors; purified LmPK, Kinase-Glo ATP luminescence, 1 h; Q27686
Target sequence (Q27686 whole entry, looked up): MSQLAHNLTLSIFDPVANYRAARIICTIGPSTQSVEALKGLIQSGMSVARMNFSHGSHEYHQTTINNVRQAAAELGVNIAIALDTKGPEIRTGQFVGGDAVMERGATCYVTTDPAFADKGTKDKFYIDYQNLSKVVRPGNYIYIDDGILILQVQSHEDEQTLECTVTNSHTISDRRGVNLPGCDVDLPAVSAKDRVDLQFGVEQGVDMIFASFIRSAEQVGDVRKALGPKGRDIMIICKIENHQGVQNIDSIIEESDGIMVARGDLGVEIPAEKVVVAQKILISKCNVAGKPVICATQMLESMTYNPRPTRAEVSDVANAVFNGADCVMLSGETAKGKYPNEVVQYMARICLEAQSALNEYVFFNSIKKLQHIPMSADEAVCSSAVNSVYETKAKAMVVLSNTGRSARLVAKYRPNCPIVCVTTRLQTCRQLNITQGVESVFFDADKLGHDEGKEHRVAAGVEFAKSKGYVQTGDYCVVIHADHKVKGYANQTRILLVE
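qHTS format; LmPK 0.1 nM; substrates PEP 0.5 mM and ADP 0.1 mM. One-hour room-temperature incubation, then coupled luciferase luminescence; 0.5 nM enzyme wells mark activation.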
Tb PYK inh: inhibitors of Trypanosoma brucei pyruvate kinase. AID 624173. Q57TT1. hit rate 0.12% among 410,000. TbPYK enzyme, Kinase-Glo Plus ATP luminescence, 45 min. Potency, µM (highest dose often 76.8 µM), usual class: inhibitors; also: nearly all actives have a fitted effect of over 50% in size
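Readout: single end-point luminescence (Kinase-Glo Plus, 10 min). Reaction conditions were TbPYK/substrate plus 130 uM ADP, 45 min at RT, pH 7.2 TEA buffer. No-enzyme wells served as controls, and data were normalized before concentration-response fitting.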
A number is an active result; n = inactive; u = inconclusive; x = no result shown; [ ] = dose if it differs, or a comment. Only a selection was taken, and hits are over-represented in it overall. Unless noted, calls follow the shape of the dose curve; as a rule, active = well fitted curve in the direction sought with a large enough effect; inconclusive = small, poorly fitted or top-dose-only effect, or another doubt; inactive = no such curve, though single readings can be large; an effect the other way counts as inactive or inconclusive.

SMILES	RE007 growth inh	FBPA Giardia inh	Cycloheximide cs	Shiga inhibitor	LmPK inhibitor	Tb PYK inh
COc1ccc(OC)c(CN(CCN2CCOCC2)C(=O)Nc2cccc(Cl)c2)c1	n	n	n	n	n	n
O=c1c(CCc2ccccc2)nc2cnc(Oc3ccccc3)nc2n1C[C@H]1CCCO1	x	n	x	x	x	n
CCCOc1ccc(-c2nc(-c3ccc(N)cc3)cs2)cc1	x	n	68	62	n	x
O=C(CC1Sc2ccccc2NC1=O)c1ccc(Br)cc1 (configuration not stated)	n	n	38	58	n	n
COC(=O)c1ccc(N2C(=O)CC(N(C)CCc3ccc(OC)c(OC)c3)C2=O)cc1 (configuration not stated)	7.9µM	n	n	n	n	n
CC(C)(C)c1ccc(NC(=O)COC(=O)C2=COCCO2)cc1	n	n	21	n	n	n
CCCN1CCC(=O)N([C@H](CSc2ccc(OC)cc2)CC(C)C)CC1	n	n	27	71	n	n
O=C(COC(=O)c1cccnc1Cl)Nc1nc(-c2ccccc2)cs1	n	u	n	n	n	n
CC(=O)c1ccc2oc3ccccc3c(=O)c2c1	n	n	n	17	n	n
Cc1nc2cc(NC(=O)NCCCO)ccc2o1	n	n	n	n	n	n
CC(C)N(C(=O)c1nn(C)c2c1CSc1ccccc1-2)C1CCCCC1	n	x	n	n	n	n
CC(=O)Oc1ccc(/C=N/NC(=S)Nc2ccccc2)cc1	n	n	53.3	n	n	n
COc1cc(NC(=O)C2COc3ccccc3O2)c(OC)cc1Cl (configuration not stated)	n	n	n	n	n	n
Cc1ccc(CN(C(=O)Cn2nnc3ccccc32)C(C(=O)NCc2ccco2)c2cccs2)cc1 (configuration not stated)	n	n	19	57	n	n
Cc1cc(C)c(C)c(N=Nc2nc3ccccc3n2C)c1C	n	n	63	92	n	n
O=C(O)CSc1ncnc2scc(-c3ccc(Br)cc3)c12	n	u	n	n	n	n
Cc1ccccc1OCc1nc2ccccc2c(=O)n1/N=C/c1c[nH]c2ccccc12	n	n	n	n	n	n
O=C1CC(N2CCN(c3nc4ccccc4s3)CC2)C(=O)N1c1ccc(F)cc1 (configuration not stated)	u	n	n	n	n	n
CC(=O)Nc1ccc(S(=O)(=O)Nc2ccc3c(c2)OCO3)cc1	n	n	n	n	n	n
CCOC(=O)c1ccc(NC(=O)N2CCN(CCc3ccccc3)CC2)cc1	n	n	20.1	n	n	n
Cn1c(SCC(=O)NC2CC2)nnc1-c1cccs1	n	x	62	75	n	n
CCCCc1nc2cc(C(=O)NCc3cc(C)n(C)n3)ccc2o1	n	n	25	78	n	n
O=c1c2cc(NC(=S)NCc3ccccn3)ccc2nc2n1CCCCC2	n	n	n	n	n	n
Cc1scc(-c2n[nH]c(=S)n2Cc2ccccc2)c1C	n	n	n	n	u	3.2µM
O=C(CSc1nc2ccsc2c(=O)n1Cc1ccccc1Cl)NCc1ccc(F)cc1	x	x	x	x	x	n
SMILES	RE007 growth inh	FBPA Giardia inh	Cycloheximide cs	Shiga inhibitor	LmPK inhibitor	Tb PYK inh
Cc1nc(-c2ccc(Cl)cc2)sc1C1(C)CC(c2cccc(F)c2)=NO1 (configuration not stated)	n	n	27.7	52.0	n	n
CCn1c(=O)c(C(=O)Nc2ccccc2S(N)(=O)=O)c(O)c2ccccc21	n	n	12	n	n	n
N=c1c2c(ncn1Cc1ccco1)Oc1c(ccc3ccccc13)C2c1ccccc1 (configuration not stated)	n	n	23	18	n	n
Cc1ccc(-c2noc(C3CCCN(C(=O)C4CCCCC4)C3)n2)o1 (configuration not stated)	n	n	23.6	n	n	n
CCSc1nnc2ccc(-c3ccc(C)cc3)nn12	n	n	26	n	n	n
COc1ccc(CNC(=O)C(C)N2CCN(c3ccc(C(C)=O)cc3)CC2)cc1 (configuration not stated)	n	n	17	n	n	n
O=C(Nc1ccccc1F)c1ccn[nH]1	n	n	22	47	n	n
O=C(Nc1cccc(Cl)c1)Nc1nc(-c2ccccc2)cs1	n	n	n	n	n	n
O=C1c2ccccc2NC(c2ccc3c(c2)OCO3)N1O (configuration not stated)	n	n	n	n	n	n
CCc1ccc(NC(=O)CCCN2C(=O)C3CC=CCC3C2=O)cc1 (configuration not stated)	n	x	72	97	n	n
O=C(C=Cc1ccccc1)N1CCCCC1	n	x	x	x	x	n
CC(C)(C)C(=O)NC(=O)Nc1ccccc1C(F)(F)F	n	n	11	n	n	n
COc1ccc(-c2nc3cnc(N4CCNCC4)nc3n(-c3ccccc3)c2=O)cc1	x	n	x	x	x	n
C[C@]12CC[C@@H]3c4ccc(O)cc4CC[C@H]3[C@@H]1CCC2OC(=O)CCC1CCCC1 (some centres not stated)	x	x	x	x	x	n
Cc1ccc(-c2noc(C3CCCN(C(=O)c4ccc(Cl)cc4)C3)n2)o1 (configuration not stated)	n	n	35.6	n	n	n
Nc1ccc2nc3c(c(Cl)c2c1)CCCC3	n	n	29	n	n	n
O=C(CNC(=O)c1ccc(Cl)cc1)c1ccccc1	n	x	x	x	x	n
O=C(COC(=O)c1ccc([N+](=O)[O-])s1)Nc1ccc(F)cc1	u	x	x	x	x	n
O=C1c2cccc3cccc(c23)C(=O)N1CCO	n	x	x	x	x	n
COc1ccc(OCCCC(=O)N2CCCc3ccccc32)cc1	n	n	n	n	n	n
CCc1c(C)sc2c1CCN(Cc1ccccc1F)C2c1ccccc1 (configuration not stated)	x	x	x	x	x	n
COCCCNCCCOc1ccc(Cl)cc1Br	n[3.69 µM]	n	n	n	n	x
O=C(Nc1ccc(F)cc1)C1CCN(c2nc3ccccc3n3cccc23)CC1	x	x	x	x	x	n
CCCSc1nc(=O)n2cc(C)ccc2n1	n	n	33	57	n	n
O=C(NCc1ccccc1)Nc1cccn(Cc2ccccc2)c1=O	n	n	n	n	n	n
SMILES	RE007 growth inh	FBPA Giardia inh	Cycloheximide cs	Shiga inhibitor	LmPK inhibitor	Tb PYK inh
Cc1ccc(-c2nc3cccnc3s2)cc1NC(=O)Cc1ccccc1	x	x	x	x	x	n
COCCn1c(C)cc(C2=NNC(=Nc3ccccc3)SC2)c1C	n	n	23	n	n	u
COc1cccc(C(=O)Nc2c(C(=O)c3ccc(F)cc3)oc3ccccc23)c1	x	x	x	x	x	n
CC(=O)CCc1c(C)c2cc(C)ccc2[nH]c1=O	n	n	33	n	n	n
O=C(NC(=S)NCCO)c1sc2ccccc2c1Cl	n	n	51	111	n	n
CCN(Cc1nc(-c2ccc(OC)cc2)oc1C)S(=O)(=O)c1ccc(C)cc1	x	x	x	x	x	n
CN1CCN(CC(=O)Nc2nc(-c3c[nH]c4ccccc34)cs2)CC1	n	u	22	62	n	n
